Screening results from PubChem BioAssay.
Hits are enriched below; roughly 3.9% of the tested compounds scored in any of these assays.
HGIII-sPLA2 inh – human group III sPLA2 inhibitors, primary screen, biochemical, QFRET, BODIPY PC-A2 liposome substrate; QFRET BODIPY PC-A2 liposome hydrolysis, fluorescence; 0.56% of 370,000 active; inhibition, % at 12.2 µM; Group 3 secretory phospholipase A2 (Homo sapiens), Q9NZ20;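 active = inhibition above mean plus 3 SD of compounds lying within the high and low control bounds, cut at about 19% in these data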
Target sequence (Q9NZ20 whole entry, looked up): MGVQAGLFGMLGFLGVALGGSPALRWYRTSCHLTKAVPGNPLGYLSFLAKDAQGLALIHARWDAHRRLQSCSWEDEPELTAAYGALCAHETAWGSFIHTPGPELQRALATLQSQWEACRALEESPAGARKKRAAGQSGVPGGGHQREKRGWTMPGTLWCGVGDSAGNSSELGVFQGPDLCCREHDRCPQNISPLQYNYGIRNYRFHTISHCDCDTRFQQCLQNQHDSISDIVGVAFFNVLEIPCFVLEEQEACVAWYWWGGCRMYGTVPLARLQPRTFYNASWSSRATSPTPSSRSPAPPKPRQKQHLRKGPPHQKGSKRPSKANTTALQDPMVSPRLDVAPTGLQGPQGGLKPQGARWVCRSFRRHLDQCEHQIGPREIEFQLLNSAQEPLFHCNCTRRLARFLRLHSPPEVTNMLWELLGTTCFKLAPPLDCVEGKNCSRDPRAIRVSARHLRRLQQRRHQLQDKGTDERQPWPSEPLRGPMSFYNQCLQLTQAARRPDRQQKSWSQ
PLC-beta3 inh – human PLC-beta3 inhibitors, primary screen, biochemical, fluorescence; Purified PLC-beta3, fluorogenic substrate; 1-phosphatidylinositol 4,5-bisphosphate phosphodiesterase beta-3 (Homo sapiens), Q01970; inhibition, % at 12.2 µM; 0.18% of 370,000 active; in the data active = inhibition above about 11%
Yeast superoxide – reduction of superoxide in aged yeast, primary screen, HTS. S. cerevisiae aged cells, superoxide DHE fluorescence; stronger effect = lower value. superoxide response (% of plate mean), % at 10 µM. 0.18% of 330,000 active;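 active = superoxide response under a set limit, about three screen SD below normal, cut at about 65% in these data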;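 note: yeast aged for seven days with compound at 30 °C before DHE staining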
HIF act – HIF pathway transcriptional activators, primary screen, cell-based, U2OS HRE-luciferase, luminescence; AID 1910, 2009; 0.32% of 300,000 active; activation, % at 7.5 µM (by protocol); U2OS HRE-luciferase reporter; normalized: DMSO 0%, desferrioxamine 100%;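 active = mean activation of at least 10% of the iron chelator positive control signal, with at least half of replicates also reaching 10%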
AHR act – AHR activators, primary screen, cell-based, luminescence, luciferase reporter, human | AHR-responsive luciferase reporter cells | activation, % at 5 µM | 2.5% of 320,000 active; in the data active = activation above about 47%
PLCg1 inh – PLC-gamma1 enzyme inhibitors, primary screen, biochemical, fluorescence, purified enzyme; 1-phosphatidylinositol 4,5-bisphosphate phosphodiesterase gamma-1 (Homo sapiens), P19174; fluorogenic substrate; inhibition, % at 12.2 µM; 0.84% of 370,000 active; AID 720700, 2013; in the data active = inhibition above about 9.5%
AHR act cf – AHR activators, confirmation, cell-based, luminescence, luciferase reporter, human | shares compounds with AHR act | human cells, AHR-responsive luciferase reporter | activation, % at 9 µM | 87% of 2,300 active | AID 2845, 2010; in the data active = activation above about 49%;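 note: HepG2 hepatoma cells carrying a DRE-driven firefly luciferase reporter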
PXR counter – human PXR activators, counter-screen for AHR activator project, cell-based, luciferase luminescence; activation, % at 11.6 µM; 88% of 2,300 active; cell-based PXR reporter; AID 434939, 2010; shares compounds with AHR act; in the data active = activation above about 11%;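 note: human hepatoma DPX-2 cells expressing full-length human PXR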
Of the large screens only hits and unclear results are named; the others gave an inactive call (follow-up assays come after a bar, where shown).

O=C(Nc1ccccc1Cl)O[C@@H]1CC[C@@]23CCCN2C(=O)CCC[C@H]3C1	none (no result: Yeast superoxide, HIF act, AHR act)
Clc1cc2nc(-c3cccnc3Cl)[nH]c2cc1Cl	AHR act 112.7 | AHR act cf 108.1 | PXR counter 44.8
COc1ccccc1C(=O)NCC(=O)N/N=C/c1cn[nH]c1-c1ccccc1	AHR act 155.7 | AHR act cf 111.3 | PXR counter 12.0
CN1C(=O)/C(=C/c2ccccc2OCc2ccccc2)NC1=S	AHR act 90.5 | AHR act cf 64.0 | PXR counter 29.6
O=C(NC1CCCC1)c1cc(-c2ccccc2O)on1	none
CCCCc1nnc(NC(=O)C2CC(=O)N(Cc3ccccc3)C2)s1 (stereo not given)	none
O=C(O)Cn1nncc1-c1ccc(C(F)(F)F)cc1	none (no result: Yeast superoxide, HIF act, AHR act)
O=C(Nc1ccnn1C1CCN(C(=O)c2cccc(Cl)c2)CC1)C1CCOC1 (stereo not given)	none
Cc1c(Cc2ccc3c(c2)OCO3)sc(NC(=O)c2cccc3ccccc23)c1C(N)=O	AHR act 103.4 | AHR act cf 60.1 | PXR counter 57.8
CCOC(=O)C(=CNc1ccc2c(c1)c1ccccc1n2CC)C(=O)OCC	none
O=C(O)c1ccccc1/C=N/NC(=O)C1CCCCC1	none
Cc1cccc2nc(C(=O)Nc3cc(Cl)ccc3-n3cncn3)cn12	AHR act 88 (no result: HIF act) | AHR act cf 88 | PXR counter 30
CCCc1nc2oc3ccccc3c(=O)c2c(=O)n1-c1ccc(C)cc1	AHR act 81 | AHR act cf 76 | PXR counter 68
S=C(NCc1ccc2[nH]c3c(c2c1)CCCC3)Nc1ccccc1	AHR act 112 | AHR act cf 71 | PXR counter 36
S=C(NCCCN1CCOCC1)Nc1cccc(Cl)c1	none
COC(=O)[C@]12C[C@H](CC(=O)NCc3ccc(C)o3)C(=O)N(Cc3ccco3)C1=C[C@H](C(C)(C)C)O[C@@H]2C	none (no result: Yeast superoxide, HIF act, AHR act)
O=C(Nc1ccc2c(c1)OCO2)C(=O)c1c[nH]c2ccccc12	AHR act 84 | AHR act cf 70 | PXR counter 38
Clc1nc2ccccc2cc1/C=N/Nc1nc2ccccc2[nH]1	AHR act 83 | AHR act cf 73 | PXR counter 21
COC(=O)[C@]12C[C@H](CC(=O)NCCC(C)C)C(=O)N(Cc3cccc4ccccc34)C1=C[C@H](C(C)C)O[C@@H]2C1CC1	none (no result: Yeast superoxide, HIF act, AHR act)
CN1CCN(Cc2nc3ccccc3c(=O)n2Cc2nc(-c3ccc4ccccc4c3)cs2)CC1	none
CCOc1ccccc1C(=O)Nc1cccc2ccccc12	AHR act 88.0 | AHR act cf 62.9 | PXR counter 34.1
CCCC(=O)Nc1nc(C)c(-c2csc(Nc3ccccc3OC)n2)s1	AHR act 79 | AHR act cf 101 | PXR counter 34
COc1ccc2nc(NC(=O)CSc3n[nH]c(N)n3)sc2c1	AHR act 94 | AHR act cf 108 | PXR counter 22
O=c1c2ccccc2nc(-c2ccco2)n1CCCn1ccnc1	AHR act 83.2 | AHR act cf 103.0 | PXR counter 23.1
Cc1cc(Br)c(OCc2ccc(C(=O)N/N=C3\CC4CC=CC34)cc2)c(Br)c1 (stereo not given)	AHR act 105.3 | AHR act cf 78.7 | PXR counter 11.5
CSc1nncn1/N=C/c1ccc([N+](=O)[O-])cc1	none
Cc1nn(-c2ccccc2)c(C)c1/C=N/Nc1nc2ccccc2[nH]1	AHR act 181 | AHR act cf inactive | PXR counter 26
CC(=O)n1cc([C@@H]2C=C(C(=O)Nc3ccccc3)O[C@H](OCc3ccc(CO)cc3)C2)c2ccccc21	none
CCn1c(SCC(=O)c2c[nH]c3ccccc23)nnc1-c1cccs1	none
Cc1ccc(-c2nnc3sc(C4COc5ccccc5O4)nn23)cc1 (stereo not given)	none (no result: HIF act)
Cc1[nH]c2ccccc2c1C(=O)/C=C\c1ccccc1Cl	AHR act 156.8 | AHR act cf 112.4 | PXR counter 77.9
COc1ccc2nc(Nc3nc(C)c(C(C)=O)s3)sc2c1	none
O=C(/C(=C(\[O-])c1ccccc1)[n+]1ccc2ccccc2c1)c1ccc(Cl)cc1	AHR act 103 | AHR act cf 92 | PXR counter 54
O=C(CN1CCCc2ccccc21)N/N=C/c1ccccc1	AHR act 87.2 | AHR act cf inactive | PXR counter 40.0
CC[C@H](CCC(=O)N(c1ccccc1)c1ccccc1)C1CC1	none (no result: Yeast superoxide, HIF act, AHR act)
CCC(C)OC(=O)c1[nH]c2c(c1C)C(=O)CC(c1ccc(N(C)C)cc1)C2 (stereo not given)	AHR act 82 | AHR act cf inactive | PXR counter 70
COc1ccc(S(=O)(=O)NNC(=O)c2cc3c4ccccc4n(C)c3s2)cc1	AHR act 110 | AHR act cf 98 | PXR counter 246
CC1Cc2nc(SCC(=O)NCC3CCCO3)n(-c3ccc(F)cc3)c(=O)c2S1 (stereo not given)	none
COc1cccc(/C=C2\CC3(OC(=O)c4ccccc4)CCCN2C3)c1 (stereo not given)	none (no result: Yeast superoxide, HIF act, AHR act)
Cn1c(-c2ccc3ccccc3n2)nc2cnccc21	AHR act 89 | AHR act cf 119 | PXR counter 23
COC(=O)C1CN(Cc2ccccc2)CCS(=O)(=O)N1Cc1cccc(Cl)c1 (stereo not given)	none (no result: Yeast superoxide, HIF act, AHR act)
CC(C)c1ccc(NC(=O)CCN2C(=O)[C@@H]3Cc4ccccc4CN3C2=O)cc1	AHR act 89 | AHR act cf inactive | PXR counter 97
COc1cc(C(=O)NCCOc2ccc(Cl)cc2)ccc1OCc1c(C)noc1C	none (no result: HIF act)
Fc1ccc2nc(Nc3nc4cc5c(cc4s3)OCO5)sc2c1	AHR act 119 | AHR act cf 80 | PXR counter 19
O=C(Nc1ccc(Cl)c(Cl)c1)Nc1ccc([N+](=O)[O-])cn1	AHR act 90.8 | AHR act cf 86.3 | PXR counter inactive
O=c1c2ccccc2n(CC(O)CN2CCCCC2)c2ccccc12 (stereo not given)	none
COCCCNC(=O)c1ccc(Cn2c(=O)c3ccccc3n(CC(=O)NCCc3ccc(OC)c(OC)c3)c2=O)cc1	none
COc1cccc(-c2ccc(CC[C@H]3O[C@H]4CC[C@H](CO)O[C@H]4C[C@H]3NS(C)(=O)=O)cc2)c1	none (no result: Yeast superoxide, HIF act, AHR act)
N#CCC[C@@H]1CC[C@]2(CCCN(C(=O)c3ccccc3)C2)O1	none (no result: Yeast superoxide, HIF act, AHR act)
Cc1noc(C)c1S(=O)(=O)N1CCCc2nc(-c3ccccc3)ccc21	none (no result: Yeast superoxide, HIF act, AHR act)
